Experimental data: PubChem BioAssay (EPA / NIEHS)
Results filed as inconclusive are left out. Active and inactive are the calls of the source. The calls were made as follows, unless noted: active = hit-call score of the fitted dose curve at least 0.9, where 1 is the maximum; inconclusive = response in the unintended direction; inactive = score below 0.9.

Key:
[1] = target: Bile acid receptor (Homo sapiens) (UniProt Q96RI1); test: OT_FXR_FXRSRC1_0480: Odyssey Thera (OT) 8-hour HEK293T Protein-Complementation Assay for Farnesoid X receptor/SRC-1 Co-activator (AID 2283383)
Chain of Bile acid receptor (Homo sapiens) (Q96RI1 whole entry, looked up, the tested form may be a part): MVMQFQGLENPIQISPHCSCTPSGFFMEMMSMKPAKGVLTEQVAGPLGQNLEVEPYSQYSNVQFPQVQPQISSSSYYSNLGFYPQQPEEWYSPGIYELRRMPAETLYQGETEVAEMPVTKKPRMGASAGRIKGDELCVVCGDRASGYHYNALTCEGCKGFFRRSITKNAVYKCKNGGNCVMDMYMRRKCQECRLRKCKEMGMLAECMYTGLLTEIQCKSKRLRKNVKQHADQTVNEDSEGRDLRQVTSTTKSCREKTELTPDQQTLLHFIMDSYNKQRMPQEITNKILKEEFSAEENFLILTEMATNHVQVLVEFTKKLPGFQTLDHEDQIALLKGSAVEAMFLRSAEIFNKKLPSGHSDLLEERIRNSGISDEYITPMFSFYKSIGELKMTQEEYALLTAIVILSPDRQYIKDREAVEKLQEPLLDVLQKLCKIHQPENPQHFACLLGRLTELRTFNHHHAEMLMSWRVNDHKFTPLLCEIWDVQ
In short: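 Human kidney HEK293T cells carried FXR/SRC-1 fragment-complementation constructs. Compounds were added and incubated 8 h. Reporter reassembly upon receptor–co-activator interaction was then quantified by fluorescence, with curves fitted in the positive direction relative to DMSO.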

[2] = target: Bile acid receptor (Homo sapiens) (UniProt Q96RI1); test: OT_FXR_FXRSRC1_1440: Odyssey Thera (OT) 24-hour HEK293T Protein-Complementation Assay for Farnesoid X receptor/SRC-1 Co-activator (AID 2283384)
In short: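 Compounds are applied to human kidney HEK293T cells expressing bait and prey fused to reporter protein fragments; after 24 h, reconstituted reporter fluorescence is measured. Activity is fitted as signal gain over DMSO.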

[3] = target: Retinoic acid receptor RXR-alpha (Homo sapiens) (UniProt P19793); test: OT_NURR1_NURR1RXRa_0480: Odyssey Thera (OT) 8-hour HEK293T Protein Complementation Assay for Nurr1/retinoid X receptor (RXR) (AID 2283385)
Chain of Retinoic acid receptor RXR-alpha (Homo sapiens) (P19793 whole entry, looked up, the tested form may be a part): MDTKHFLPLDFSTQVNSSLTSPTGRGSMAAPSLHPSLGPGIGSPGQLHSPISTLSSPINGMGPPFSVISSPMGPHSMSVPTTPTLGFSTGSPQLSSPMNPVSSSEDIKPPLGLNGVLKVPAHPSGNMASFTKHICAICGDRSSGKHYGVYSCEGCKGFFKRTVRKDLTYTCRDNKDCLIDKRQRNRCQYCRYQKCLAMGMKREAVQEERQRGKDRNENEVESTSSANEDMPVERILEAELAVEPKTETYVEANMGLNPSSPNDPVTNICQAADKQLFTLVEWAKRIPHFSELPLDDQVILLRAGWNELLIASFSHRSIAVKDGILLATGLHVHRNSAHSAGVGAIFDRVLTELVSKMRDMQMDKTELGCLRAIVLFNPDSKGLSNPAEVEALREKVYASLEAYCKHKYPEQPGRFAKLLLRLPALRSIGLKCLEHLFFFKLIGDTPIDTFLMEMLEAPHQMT
In short: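 8 h compound exposure, HEK293T; Nurr1/RXRα fragment complementation; fluorescence intensity; positive fitting direction vs DMSO baseline.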

[4] = target: Peroxisome proliferator-activated receptor gamma (Homo sapiens) (UniProt P37231); test: OT_PPARg_PPARgSRC1_0480: Odyssey Thera (OT) 8-hour Protein-Complementation Assay for Peroxisome Proliferator-activated Receptor Gamma / SRC-1 Co-activator (AID 2283387)
Chain of Peroxisome proliferator-activated receptor gamma (Homo sapiens) (P37231 whole entry, looked up, the tested form may be a part): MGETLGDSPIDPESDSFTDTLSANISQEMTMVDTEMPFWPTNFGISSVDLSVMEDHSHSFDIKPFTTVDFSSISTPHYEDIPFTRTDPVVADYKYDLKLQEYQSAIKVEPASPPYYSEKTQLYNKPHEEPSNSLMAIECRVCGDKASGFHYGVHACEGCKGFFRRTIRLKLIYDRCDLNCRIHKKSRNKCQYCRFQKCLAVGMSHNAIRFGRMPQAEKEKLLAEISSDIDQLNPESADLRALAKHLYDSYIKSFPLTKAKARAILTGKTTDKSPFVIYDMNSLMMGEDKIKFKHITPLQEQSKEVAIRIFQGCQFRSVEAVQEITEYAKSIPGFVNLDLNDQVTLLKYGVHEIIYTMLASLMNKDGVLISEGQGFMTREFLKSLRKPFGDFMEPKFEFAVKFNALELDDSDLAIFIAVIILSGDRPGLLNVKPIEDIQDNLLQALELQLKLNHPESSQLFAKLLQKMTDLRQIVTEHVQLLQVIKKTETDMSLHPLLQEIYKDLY
In short: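 Split-YFP (IFP1/IFP2) PPARg/SRC-1 reporter, HEK293T, 37 °C, 5% CO2; 8 h compound; formaldehyde fix + Draq5; high-content imaging, N/C ratio, ≥350 cells/image, positive direction vs DMSO.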

[5] = target: Peroxisome proliferator-activated receptor gamma (Homo sapiens) (UniProt P37231); test: OT_PPARg_PPARgSRC1_1440: Odyssey Thera (OT) 24-hour Protein-Complementation Assay for Peroxisome Proliferator-activated Receptor Gamma/ SRC-1 Co-activator (AID 2283388)
In short: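 HEK293T cells transiently transfected with PPARg and SRC-1 fused via (Gly4Ser)2 linker to split Venus YFP fragments (IFP1/IFP2) were dosed 24 h; fixed, Draq5-stained, imaged at 488/635 nm; nuclear/cytoplasmic fluorescence ratio scored versus DMSO baseline, gain-of-signal.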

[6] = CEETOX_H295R_OHPREG: CeeTox H295R High-throughput Steroidogenesis Assay for OH-Pregnenolone (OHPREG) (AID 2283434; active = hit-call score of the fitted dose curve at least 0.9, where 1 is the maximum; inactive = score below 0.9); details: actives raise or lower the signal
In short: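 Hormone levels in spent medium were measured by tandem mass spectrometry following liquid-liquid extraction. Cells (H295R) had been forskolin-stimulated (10 uM, 48 h) before a 48 h chemical exposure at 0.1% DMSO, with activity fitted in both directions against DMSO.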

[7] = CEETOX_H295R_OHPROG: CeeTox H295R High-throughput Steroidogenesis Assay for OH-Progesterone (OHPROG) (AID 2283435; active = hit-call score of the fitted dose curve at least 0.9, where 1 is the maximum; inactive = score below 0.9;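 also: 17alpha-hydroxyprogesterone secreted into medium measured by HPLC-MS/MS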); details: actives raise or lower the signal
In short: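 H295R, 10 uM forskolin prestim 48 h; cmpd in 0.1% DMSO 48 h; medium MTBE-extracted, HPLC-MS/MS for OH-progesterone; 7-pt std curve; bidirectional fit vs DMSO; MTT viability, chemicals diluted until viability >/=70%.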

[8] = CEETOX_H295R_ANDR: CeeTox H295R High-throughput Steroidogenesis Assay for Androstenedione (ANDR) (AID 2283436; active = hit-call score of the fitted dose curve at least 0.9, where 1 is the maximum; inactive = score below 0.9); details: actives raise or lower the signal
In short: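 Read-out is androstenedione secreted into medium, measured by tandem mass spectrometry after liquid-liquid extraction. Cells were H295R, dosed for 48 h per modified OECD 456; activity fitted in both directions relative to DMSO.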

[9] = CEETOX_H295R_PROG: CeeTox H295R High-throughput Steroidogenesis Assay for Progesterone (PROG) (AID 2283442; active = hit-call score of the fitted dose curve at least 0.9, where 1 is the maximum; inactive = score below 0.9;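 as to AC50: human H295R adrenal cells primed with 10 µM forskolin before dosing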); details: actives raise or lower the signal
In short: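 H295R human adrenal cells were prestimulated with 10 uM forskolin for 48 h, then exposed to test chemical (0.1% DMSO final) for 48 h. Medium progesterone was MTBE-extracted and quantified by HPLC-MS/MS, with bidirectional fitting against DMSO.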

[10] = target: Retinoic acid receptor RXR-alpha (Homo sapiens) (UniProt P19793); test: OT_NURR1_NURR1RXRa_1440: Odyssey Thera (OT) 24-hour HEK293T Protein Complementation Assay for Nurr1/retinoid X receptor (RXR) (AID 2283386)
In short: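 Interaction of Nurr1 with RXRα brings fused reporter fragments together in human HEK293T cells, restoring a functional reporter. Fluorescence intensity is measured 24 h after chemical treatment, and values are analysed in the positive direction against DMSO.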

[11] = CEETOX_H295R_11DCORT: CeeTox H295R High-throughput Steroidogenesis Assay for 11-Deoxycortisol (11DCORT) (AID 2283432; active = hit-call score of the fitted dose curve at least 0.9, where 1 is the maximum; inactive = score below 0.9;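 as to AC50: 11-deoxycortisol secreted into the medium measured by LC-MS/MS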); details: actives raise or lower the signal
In short: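 Steroidogenesis in human H295R cells: 48 h chemical exposure after forskolin priming, 11-deoxycortisol measured by LC-MS/MS.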

[12] = CEETOX_H295R_CORTIC: CeeTox H295R High-throughput Steroidogenesis Assay for Corticosterone (CORTIC) (AID 2283437; active = hit-call score of the fitted dose curve at least 0.9, where 1 is the maximum; inactive = score below 0.9;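 also: corticosterone secreted into medium quantified by mass spectrometry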); details: actives raise or lower the signal
In short: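 Corticosterone secreted into medium is measured by reverse-phase HPLC with tandem MS following liquid-liquid extraction. Cells are forskolin-stimulated (10 uM, 48 h) before 48 h test exposure; activity fitted in both directions against DMSO.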

[13] = CEETOX_H295R_CORTISOL: CeeTox H295R High-throughput Steroidogenesis Assay for Cortisol (AID 2283438; active = hit-call score of the fitted dose curve at least 0.9, where 1 is the maximum; inactive = score below 0.9;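 also: cortisol secreted into medium quantified by LC-MS/MS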); details: actives raise or lower the signal
In short: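 Forskolin 10 uM 48 h prestim → test cmpd in DMSO (0.1% final) 48 h → medium MTBE-extracted → LC-MS/MS cortisol vs 7-pt std curve. Gain/loss of signal fitted vs DMSO. MTT viability in same wells.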

[14] = CEETOX_H295R_DOC: CeeTox H295R High-throughput Steroidogenesis Assay for DOC (AID 2283439; active = hit-call score of the fitted dose curve at least 0.9, where 1 is the maximum; inactive = score below 0.9); details: actives raise or lower the signal
In short: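 Readout: 11-deoxycorticosterone in culture medium by reverse-phase C18 HPLC with ESI+ tandem MS after MTBE extraction. Cells: H295R, forskolin-primed (10 uM, 48 h), chemical-treated 48 h; DMSO 0.1% final. Activity fitted bidirectionally versus DMSO.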

[15] = target: Estrogen receptor (Homo sapiens) (UniProt P03372); test: OT_ERa_GFPERaERE_0120: Odyssey Thera (OT) 2-hour HeLa Transcription Induction Assay for Estrogen Receptor (AID 2283382)
Chain of Estrogen receptor (Homo sapiens) (P03372 whole entry, looked up): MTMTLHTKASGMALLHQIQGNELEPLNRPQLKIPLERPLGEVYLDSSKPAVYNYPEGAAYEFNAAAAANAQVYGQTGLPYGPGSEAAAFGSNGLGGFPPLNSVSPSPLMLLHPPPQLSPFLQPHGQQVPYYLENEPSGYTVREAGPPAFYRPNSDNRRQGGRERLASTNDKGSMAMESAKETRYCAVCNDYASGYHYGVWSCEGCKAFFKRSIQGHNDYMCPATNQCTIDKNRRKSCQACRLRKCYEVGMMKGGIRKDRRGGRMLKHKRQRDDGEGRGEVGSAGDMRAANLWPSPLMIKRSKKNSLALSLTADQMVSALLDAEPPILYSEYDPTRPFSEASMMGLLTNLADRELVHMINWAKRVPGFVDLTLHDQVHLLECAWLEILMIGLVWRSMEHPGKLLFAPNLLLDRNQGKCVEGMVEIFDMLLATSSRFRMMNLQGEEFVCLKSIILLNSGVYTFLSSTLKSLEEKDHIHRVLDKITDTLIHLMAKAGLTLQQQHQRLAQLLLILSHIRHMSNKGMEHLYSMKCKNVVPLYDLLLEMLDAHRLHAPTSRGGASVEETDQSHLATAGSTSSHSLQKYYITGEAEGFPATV
In short: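 HeLa, 384-well, 2 h chemical exposure; GFP reporter induction (ERE), fluorescence microscopy; high content image analysis; positive fitting direction vs DMSO.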

[16] = read-out: Tumor necrosis factor receptor superfamily member 6 (Homo sapiens) (UniProt P25445); test: LTEA_HepaRG_FAS: Life Technologies and Expression Analysis (LTEA) Assay for Fas cell surface death receptor (FAS) using HepaRG (AID 2283447; active = hit-call score of the fitted dose curve at least 0.9, where 1 is the maximum; inactive = score below 0.9); details: mRNA level, 48 h; actives raise or lower the signal
In short: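 FAS transcript level was measured by TaqMan qRT-PCR against three housekeeping genes after 48 h chemical exposure. Cells were HepaRG, 0.5% DMSO vehicle, with a top concentration of 100 uM and half-log dilutions over eight points, in duplicate.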

[17] = read-out: Fatty acid synthase (Homo sapiens) (UniProt P49327); test: LTEA_HepaRG_FASN: Life Technologies and Expression Analysis (LTEA) Assay for Fatty Acid Synthase (FASN) using HepaRG (AID 2283448; active = hit-call score of the fitted dose curve at least 0.9, where 1 is the maximum; inactive = score below 0.9); details: mRNA level, 48 h; actives raise or lower the signal
In short: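 FASN expression changes, up or down relative to 0.5% DMSO, were measured by qRT-PCR in human HepaRG cells after 48 h treatment with chemicals at eight concentrations (half-log steps from 100 uM).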

[18] = read-out: Cyclin Dependent Kinase Inhibitor 1A (CDKN1A), CDKN1A (gene 1026); test: LTEA_HepaRG_CDKN1A: Life Technologies and Expression Analysis (LTEA) Assay for Cyclin Dependent Kinase Inhibitor 1A (CDKN1A) using HepaRG (AID 2283450; active = hit-call score of the fitted dose curve at least 0.9, where 1 is the maximum; inactive = score below 0.9); details: mRNA level, 48 h; actives raise or lower the signal
In short: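 Differentiated human HepaRG cells, pre-cultured 48 h, were exposed in duplicate for 48 h in serum-free induction medium to eight half-log concentrations up to 100 uM (0.5% DMSO). CDKN1A mRNA was measured by qRT-PCR, normalized to ACTB/GAPDH/POLR2A, bidirectionally fitted versus DMSO.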

Measured: AC50

Chain of Fatty acid synthase (Homo sapiens) (P49327 whole entry, looked up): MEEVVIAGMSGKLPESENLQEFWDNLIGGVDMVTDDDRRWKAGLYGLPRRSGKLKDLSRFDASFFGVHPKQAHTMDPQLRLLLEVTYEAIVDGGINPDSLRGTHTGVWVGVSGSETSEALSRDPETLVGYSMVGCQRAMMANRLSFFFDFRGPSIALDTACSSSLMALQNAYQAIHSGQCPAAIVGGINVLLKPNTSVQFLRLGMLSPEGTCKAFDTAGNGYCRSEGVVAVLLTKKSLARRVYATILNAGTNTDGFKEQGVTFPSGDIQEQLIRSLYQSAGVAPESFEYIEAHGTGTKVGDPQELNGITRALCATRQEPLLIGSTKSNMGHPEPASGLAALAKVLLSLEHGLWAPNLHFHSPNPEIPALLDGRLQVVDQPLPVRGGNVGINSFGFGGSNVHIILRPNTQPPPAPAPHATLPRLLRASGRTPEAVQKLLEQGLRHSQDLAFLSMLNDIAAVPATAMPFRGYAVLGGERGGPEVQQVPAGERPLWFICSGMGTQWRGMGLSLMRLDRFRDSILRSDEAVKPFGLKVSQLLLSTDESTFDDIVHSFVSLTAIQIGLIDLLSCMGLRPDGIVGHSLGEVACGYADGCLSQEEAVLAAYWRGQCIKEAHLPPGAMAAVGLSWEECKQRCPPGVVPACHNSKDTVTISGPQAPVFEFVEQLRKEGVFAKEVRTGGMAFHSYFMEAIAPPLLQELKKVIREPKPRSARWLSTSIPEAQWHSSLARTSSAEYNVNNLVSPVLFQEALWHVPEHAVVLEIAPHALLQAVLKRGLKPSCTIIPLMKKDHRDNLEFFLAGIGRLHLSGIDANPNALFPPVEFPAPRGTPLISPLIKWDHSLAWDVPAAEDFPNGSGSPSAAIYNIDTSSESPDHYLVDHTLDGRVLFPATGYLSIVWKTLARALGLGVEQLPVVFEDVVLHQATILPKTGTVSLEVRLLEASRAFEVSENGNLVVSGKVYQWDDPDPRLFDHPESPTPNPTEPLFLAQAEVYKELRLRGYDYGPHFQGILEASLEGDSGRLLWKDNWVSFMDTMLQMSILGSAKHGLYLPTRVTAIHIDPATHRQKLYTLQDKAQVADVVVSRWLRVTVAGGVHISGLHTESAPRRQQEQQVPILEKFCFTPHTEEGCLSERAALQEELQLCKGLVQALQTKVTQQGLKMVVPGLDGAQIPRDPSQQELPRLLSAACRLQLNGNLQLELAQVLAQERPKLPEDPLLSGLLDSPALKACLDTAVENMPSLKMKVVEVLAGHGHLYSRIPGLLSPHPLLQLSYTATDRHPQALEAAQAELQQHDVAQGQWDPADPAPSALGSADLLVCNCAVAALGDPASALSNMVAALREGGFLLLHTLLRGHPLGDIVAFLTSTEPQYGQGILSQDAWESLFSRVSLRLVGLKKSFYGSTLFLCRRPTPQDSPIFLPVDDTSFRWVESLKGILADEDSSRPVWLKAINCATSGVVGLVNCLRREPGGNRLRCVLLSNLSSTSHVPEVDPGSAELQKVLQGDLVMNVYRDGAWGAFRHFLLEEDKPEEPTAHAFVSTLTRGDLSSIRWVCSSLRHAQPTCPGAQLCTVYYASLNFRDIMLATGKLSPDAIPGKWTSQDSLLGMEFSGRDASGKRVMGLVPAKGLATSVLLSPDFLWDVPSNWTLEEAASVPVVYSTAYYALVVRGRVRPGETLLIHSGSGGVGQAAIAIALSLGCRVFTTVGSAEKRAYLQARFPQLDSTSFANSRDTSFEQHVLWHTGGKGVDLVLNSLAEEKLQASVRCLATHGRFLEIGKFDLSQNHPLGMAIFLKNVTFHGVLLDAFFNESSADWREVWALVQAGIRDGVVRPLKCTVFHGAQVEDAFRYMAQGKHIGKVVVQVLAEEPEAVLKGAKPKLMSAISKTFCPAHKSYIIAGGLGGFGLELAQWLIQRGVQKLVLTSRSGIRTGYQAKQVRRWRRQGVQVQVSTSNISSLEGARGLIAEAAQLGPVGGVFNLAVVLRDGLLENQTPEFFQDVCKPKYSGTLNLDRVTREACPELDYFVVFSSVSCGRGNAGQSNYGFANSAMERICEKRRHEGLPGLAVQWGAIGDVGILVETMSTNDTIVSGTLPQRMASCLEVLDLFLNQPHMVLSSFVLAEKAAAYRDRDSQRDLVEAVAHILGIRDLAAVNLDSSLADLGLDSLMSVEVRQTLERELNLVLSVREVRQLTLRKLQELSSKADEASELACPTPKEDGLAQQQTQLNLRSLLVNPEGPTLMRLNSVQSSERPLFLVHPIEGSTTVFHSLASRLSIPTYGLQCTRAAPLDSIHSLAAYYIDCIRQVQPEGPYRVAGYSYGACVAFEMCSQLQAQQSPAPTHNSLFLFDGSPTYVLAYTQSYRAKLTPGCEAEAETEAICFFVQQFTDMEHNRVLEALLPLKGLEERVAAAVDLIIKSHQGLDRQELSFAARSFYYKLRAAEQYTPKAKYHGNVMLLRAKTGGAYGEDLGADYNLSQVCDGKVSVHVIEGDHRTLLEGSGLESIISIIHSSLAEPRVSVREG

OCc1cccc(Oc2ccccc2)c1
inactive: [1] | [2] | [3] | [4] | [5] | [6] | [9]
active: [7] 50 µM | [8] 50 µM

Cc1cc(=O)oc2cc(N(C)C)ccc12
active: [1] 50 µM | [2] 50 µM | [6] 45.6 µM | [7] 50 µM
not listed: [8] | [15] | [16] | [17] | [18]
inactive: all other assays above

CCCCCCC(=O)c1ccccc1
inactive: [1] | [2] | [3] | [10] | [4] | [5]

CC(C)CC(C)CC(O)CC(C)C (configuration not stated)
inactive: [1] | [2] | [10] | [4] | [5]

CCCCC1CCC(O)CC1 (configuration not stated)
inactive: [1] | [2] | [3] | [10] | [4] | [5]

CC(=O)O[C@@H]1CC2CCC1(C)C2(C)C (some centres not stated)
inactive: [1] | [3] | [10] | [4] | [5]

C=CC(C)(O)CCC=C(C)C (configuration not stated)
inactive: [1] | [2] | [3] | [4] | [5]

CCCCCCCCCCCCCC(=O)OCC(O)CO (configuration not stated)
active: [1] 79.8 µM | [2] 82.9 µM
inactive: [3] | [10]

CC(C)c1ccccc1O
inactive: [1] | [3] | [10]

O=C1NC2NC(=O)NC2N1 (configuration not stated)
inactive: [1] | [2] | [3] | [10] | [4] | [5]

CS(=O)(=O)OCCCCOS(C)(=O)=O
inactive: [15] | [3] | [10] | [4] | [5] | [16] | [17] | [18]

C=C1CC[C@H](O)C/C1=C/C=C1\CCC[C@]2(C)[C@@H]([C@H](C)/C=C/[C@H](C)C(C)C)CC[C@@H]12
inactive: [3] | [10] | [4] | [5] | [12]
active: [1] 36.8 µM | [11] 19.8 µM | [6] 4.66 µM | [7] 12.3 µM | [13] 42.5 µM | [14] 87.2 µM | [9] 84.3 µM

Nc1ccc(N)c2c1C(=O)c1ccccc1C2=O
active: [11] 7.09 µM | [7] 1.51 µM | [14] 4.43 µM
inactive: [2] | [5] | [6] | [8] | [12] | [13] | [9]

O=P(O)(O)O
inactive: [3] | [10] | [4] | [5]

CCCCC(CC)COC(=O)c1ccc(O)cc1 (configuration not stated)
inactive: [3]

Cc1ccc(S(=O)(=O)Oc2ccc(N=Nc3ccc(-c4ccc(N=Nc5c(O)ccc6cc(S(=O)(=O)O)cc(S(=O)(=O)O)c56)c(C)c4)cc3C)cc2)cc1
active: [3] 35 µM
inactive: [2] | [10] | [4] | [5]

OCCc1ccccc1
inactive: [2] | [10] | [4] | [5]

O=C1OC(=O)c2c(Cl)c(Cl)c(Cl)c(Cl)c21
inactive: [1] | [3] | [4] | [5]

C1=CC2C3C=CC(C3)C2C1 (configuration not stated)
inactive: [1] | [3] | [10] | [5]

COC(=O)c1ccc(C)cc1C1=NC(C)(C(C)C)C(=O)N1 (configuration not stated) (tested in a mixture with another compound)
inactive: [3] | [10] | [4] | [5]

ON=C1CCCCC1
inactive: [3] | [10] | [4] | [5]

CCCCCCCCCCCCN1CCCCCC1=O
inactive: [5]
active: [1] 11.3 µM | [3] 44.3 µM

Cc1cc(S(=O)(=O)O)ccc1N=Nc1c(O)ccc2ccccc12
inactive: [2] | [10] | [4] | [5]

CCc1ccc(O)cc1
inactive: [3] | [10] | [4] | [5]

Cc1ccc(S(N)(=O)=O)cc1
inactive: [1] | [4] | [5]

CC1CC(O)CC(C)(C)C1 (configuration not stated)
inactive: [2] | [4] | [5]

O=C(O)c1ccc(O)cc1
inactive: [2] | [10] | [4] | [5]

CCCCCC(C)=O
inactive: [3] | [10] | [4] | [5]

C=C[Si]1(C)O[Si](C)(C=C)O[Si](C)(C=C)O[Si](C)(C=C)O1 (configuration not stated)
inactive: [3] | [10] | [4] | [5]

O=C(O)CCCCCCCCC(=O)O
inactive: [3] | [10] | [4] | [5]

CCCCCCC(CO)CCCC (configuration not stated)
inactive: [3] | [10] | [4] | [5]

CCCCCCC(C)(C)S
inactive: [3] | [10] | [4] | [5]

Oc1ccc2cc(SSc3ccc4cc(O)ccc4c3)ccc2c1
inactive: [4] | [5]
active: [2] 75.3 µM | [3] 78.7 µM | [10] 19.7 µM

COc1ccccc1N=Nc1c(S(=O)(=O)O)cc2cc(S(=O)(=O)O)cc(NC(C)=O)c2c1O
inactive: [3] | [10] | [4] | [5]
